Test results taken from PubChem BioAssay AID488890 (Southern Research Specialized Biocontainment Screening …, 2010).
Screen size: about 320,000 compounds; about 1,300 (0.41%) were called active. Roughly 3% stayed inconclusive and do not appear here. How the calls were made is not given here. These entries were drawn from the full list. Entries with a potency or affinity are not part of this list.

Assay: growth inhibition of non-replicating M. tuberculosis (AID 488890);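 further: plate controls were DMSO cells for no effect and high antibiotic wells for full effect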
Conditions: Mycobacterium tuberculosis non-replicating, at 25 µM, stronger effect = higher value

SMILES	inhibition
CCOC(=O)c1ccc(CNC(=O)Cn2nnc(-c3cccc(C)c3)n2)o1	4.91%
Cc1ccccc1NC(=O)COC(=O)CCSc1ccccc1	61.5%
CCOc1ccc(C(=O)n2cc(C(=O)OC)c3ccccc32)cc1	24.8%
O=C1CCc2cc(S(=O)(=O)NCc3ccc(F)cc3)cc3c2N1CCC3	22.8%
COc1ccc(CNC(=O)CSc2ncn[nH]2)cc1OC	-3.59%
COC(=O)c1ccc(NC(=O)CN2CCN(S(=O)(=O)c3cc(Cl)ccc3OC)CC2)cc1	54.1%
COC(=O)c1sc(NC(=O)c2ccco2)c(C#N)c1C	16.9%
CN1CCc2c(sc(NC(=O)c3ccc(C(=O)c4ccccc4)cc3)c2C(N)=O)C1	-13.4%
COC(=O)c1sc(NC(=O)c2c(OC)cccc2OC)c(C#N)c1C	-6.6%
CN1CCc2c(sc(NC(=O)c3ccco3)c2C(N)=O)C1	0.26%
COC(=O)c1c(NC(=O)Cc2ccccc2)sc2c1CCN(C(C)C)C2	-13.3%
COC(=O)c1c(NC(=O)c2ccco2)sc2c1CCN(C(C)C)C2	2.92%
COc1ccc(/C(C)=N/OCC(=O)N=Nc2c(O)[nH]c3ccccc23)cc1	-24.1%
CCC(C)NC(=O)/C=C/c1cccs1 (stereo not drawn)	59.1%
COc1ccc(CNC(=O)N2CCN(c3ccccc3OC)CC2)cc1	1.13%
O=C(CCc1nc2ccccc2c(=O)[nH]1)Nc1nnc(SCc2ccc(F)cc2)s1	-4.81%
O=C(Cc1ccccc1)c1ccccc1C(=O)N1CCCCC1	9.16%
O=C(Nc1ccc(Cl)c(Cl)c1)Nc1nnc(-c2ccncc2)s1	68.9%
O=C(Nc1ccc(Cl)cc1)Nc1nnc(-c2ccncc2)s1	16.2%
CC1CCCC(NC(=O)COC(=O)c2ccc(Cl)nc2)C1C (stereo not drawn)	-6.83%
C=CCn1c(C)csc1=Nc1ccccc1C	10.7%
CCc1ccccc1NC(=O)c1noc(C(C)C)c1[N+](=O)[O-]	-10.1%
Cc1nn(Cc2ccccc2Cl)c(C)c1NC(=O)c1noc(C(C)C)c1[N+](=O)[O-]	-8.32%

SMILES	inhibition
O=C1CN(S(=O)(=O)c2ccccc2)CCN1	3.07%
O=C(CC(c1ccccc1)c1ccccc1O)NCc1ccccc1Cl (stereo not drawn)	23.8%
O=C1CSC(=S)N1c1cccnc1	11.9%
O=C1CSC(=Nc2ccc(Cl)cc2)N1Cc1cccnc1	1.07%
O=C(O)c1ccc(N2C(=O)CSC2=S)cc1	74.2%
O=C(O)c1ccc(N=C2SCC(=O)N2Cc2ccccc2)cc1	7%
N#Cc1ccc(OCC(O)CN2CCN(CC(O)COc3ccc(C#N)cc3)CC2)cc1 (stereo not drawn)	-21.4%
Cc1ccc(-c2nnc(-c3cccnc3)o2)cc1	37.8%
Brc1ccc(-c2nnc(-c3cccnc3)o2)cc1	68.4%
CN(C)S(=O)(=O)c1cccc(-c2nnc(SCc3cc(Cl)cc4c3OCOC4)n2N)c1	23.1%
Cc1onc(-c2ccccc2Cl)c1C(=O)Nc1ccccc1O	8.07%
CN1CC(=O)N/C1=N\C(=O)Nc1ccc(O)cc1	-12.3%
CN1CC(=O)NC1=NC(=O)c1cc(F)c(F)cc1Cl	-0.31%
COc1ccc(C2NC(=S)NC(C)=C2C(=O)Nc2ccccn2)cc1OC (stereo not drawn)	-7.65%
Cc1ccc(COC(=O)c2cc(S(=O)(=O)N3CCOCC3)ccc2C)cc1	40.1%
C/C(=N\NC(=O)c1ccncc1)c1cc2ccccc2o1	69.3%
COc1ccc2oc(=O)c(/C(N)=N/NC(=O)c3ccncc3)cc2c1	61.4%
C/C(=N/NC(=O)c1ccncc1)c1cc2ccc(O)cc2oc1=O	78.4%
COc1ccc(/C(C)=N/NC(=O)c2ccncc2)cc1	67.2%
O=C(CCC(=O)N1CCOCC1)NCCc1ccc(F)cc1	5.21%
CC(C)C(NCC(=O)Nc1ccccc1C(=O)NC1CC1)c1ccccc1 (stereo not drawn)	19.6%
CCC(C)(C)NS(=O)(=O)c1cc(CN2C(=O)c3cccnc3C2=O)ccc1OC	17.1%
O=C1CC2(CCCCC2)Oc2ccc(OCC(=O)N3CCOCC3)cc21	43.3%

SMILES	inhibition
CCOC(=O)N1CCN(C(=O)COc2ccc3c(c2)C(=O)CC2(CCN(C(C)=O)CC2)O3)CC1	-4.94%
O=C(CCNC(=O)c1ccco1)Nc1ccc(Cl)c(C(F)(F)F)c1	4.07%
COc1ccc(C(=O)CC(=O)c2ccc(OC)cc2)cc1	19.6%
O=C(CCNc1cc(Cl)cc(Cl)c1)c1ccco1	-7.67%
O=C(CNC(=O)c1ccco1)Nc1cccc(Cl)c1	-9.33%
O=C(CNC(=O)c1ccco1)Nc1ccc(F)cc1	-22.8%
O=C(Nc1ccc(Cl)c(C(F)(F)F)c1)c1ccco1	71.2%
O=C(/C=C/Nc1ccc(F)cc1)c1ccco1	-1.7%
COc1ccc(C(=O)CCNc2cccc(Cl)c2)cc1	73.7%
O=C(CN1C(=O)NC2(CCCCC2)C1=O)N1CCN(c2ncccn2)CC1	3.11%
CC(C)(SC(=S)N1CCCCCC1)C(=O)O	13.4%
CC1=C(C(=O)NCc2ccc3c(c2)OCO3)C2(CCC(C)CC2)OC1=O (stereo not drawn)	1.75%
COc1ccccc1-n1cnnc1SC(C)C(=O)Nc1ccc(NC(C)=O)cc1 (stereo not drawn)	-12.2%
Oc1c(C(c2ccc(F)cc2)N2CCc3ccccc3C2)sc2ncnn12 (stereo not drawn)	13.3%
Cc1cc(C)cc(OCc2nnc(SCC(=O)c3ccccc3)o2)c1	-6.78%
C/C(N)=C(/C#N)C(=O)CSc1nnc(C)n1-c1ccccc1	-16.6%
O=C(O)C(F)(F)S(=O)(=O)O	-5.17%
Cc1cccc(NC2=NC3(CCCCC3)N=C(N)N2)c1	22.2%
Cc1ccc(C)c(NC(=S)NCc2ccc3c(c2)OCO3)c1	79.5%
CC(=O)Nc1ccc(Nc2ccc3nonc3c2[N+](=O)[O-])cc1	1.34%
COc1cccc(CNC(=O)CCNS(=O)(=O)c2ccc3[nH]c(=O)oc3c2)c1	-5.61%
Cc1ccc(C(=O)NCC(=O)Nc2ccc(F)c(F)c2F)cc1	-13.1%
O=C(Cn1nnc(-c2ccccc2)n1)NNC(=O)c1ccco1	67.8%

SMILES	inhibition
O=C(N/N=C\c1ccc(OC(=O)c2ccco2)cc1)c1ccc(Cl)cc1	78.6%
COc1cc(/C=N/Nc2ccc(Cl)c(C(=O)O)c2)ccc1OC(=O)c1ccccc1F	39%
Cc1ccc(C(=O)N/N=C\c2ccc(OC(=O)c3cccs3)cc2)cn1	-8.9%
COc1cc(/C=N/NC(N)=O)ccc1OC(=O)c1cccs1	2.79%
COc1ccc(C(=O)Oc2ccc(/C=N/Nc3ccc(Cl)c(C(=O)O)c3)cc2OC)cc1	12.6%
O=C(N/N=C/c1ccc(OC(=O)c2ccco2)cc1)c1ccncc1	69%
COc1cc(/C=N/NC(=O)C(N)=O)ccc1OC(=O)c1cccs1	-4.85%
O=C(N/N=C\c1ccc(OC(=O)c2cccs2)cc1)c1ccc(Cl)cc1	52.2%
COc1ccc(C2CC(C(F)(F)F)n3ncc(C(=O)O)c3N2)cc1OC (stereo not drawn)	-8.85%
COc1cc(OC)cc(C(=O)NC(=S)N2C[C@H]3C[C@H](C2)c2cccc(=O)n2C3)c1	-9.19%
CN(CC(=O)NCc1cccnc1)S(=O)(=O)c1ccc(F)cc1	-7.08%
COc1ccc(/C=N/NC(=O)c2ccccc2OCc2ccccc2)c(OC)c1	32%
C/C(=N\NC(=O)Cc1ccc([N+](=O)[O-])cc1)c1cccnc1	-2.22%
Cc1cc(C(=O)NNC(=O)c2cccs2)c(C)o1	5.92%
COc1ccccc1C(=O)Nc1ccc(S(=O)(=O)Nc2nccs2)cc1	16%
COc1cccc(C2C(C#N)=C(N)SC(c3ccccc3)C2[N+](=O)[O-])c1 (stereo not drawn)	20.5%
Cc1ccccc1C1=NC(c2ccc(F)cc2F)ON1 (stereo not drawn)	8.21%
O=C(NCCCN1CCOCC1)c1ccccc1-c1ccccc1	3.82%
CSc1ccccc1NC(=O)c1cc(C)on1	1.57%
COc1cc(C(=O)Nc2nc(OC)c(-c3ccccc3)c(OC)n2)cc(OC)c1OC	-16.2%
COc1cc(/C=N/NC(=O)c2ccncc2)ccc1OC(=O)c1cc(OC)c(OC)c(OC)c1	52.1%
CCOc1cc(/C=N/NC(=O)COc2ccccc2C)ccc1OC(=O)c1cccs1	9.01%
COc1ccc(/C=N/NC(=O)c2ccc(Br)cc2)cc1CN1CCOCC1	-2.91%

SMILES	inhibition
COc1cc(/C=N/NC(=O)CNC(=O)c2ccccc2)ccc1OC(=O)c1cccs1	39.5%
COc1ccc(/C=N/NC(=O)c2cccnc2)cc1CN1CCOCC1	8.75%
COc1cc(/C=N\NC(=O)c2ccc(C)nc2)ccc1OC(=O)c1cccc(F)c1	-1.23%
CCOc1cc(/C=N/NC(=O)COc2ccc(C)cc2)ccc1OC(=O)c1cccs1	48.1%
COc1cc(/C=N/NC(=O)COc2ccccc2C)ccc1OC(=O)c1cccs1	30.8%
COc1cc2[nH]c(=O)n(CCC(=O)NCCC(C)C)c(=O)c2cc1OC	-11%
O=C(NCCC1CCCCN1S(=O)(=O)c1cccs1)C(=O)NCc1ccccc1 (stereo not drawn)	10.3%
CC1(C)CC(=O)C=C(/C=C/c2ccccc2)C1	-7.3%
COc1ccc(CN(C)C(=O)c2ccc(NS(=O)(=O)c3ccc4[nH]c(=O)[nH]c4c3)cc2)c(OC)c1OC	35.7%
O=C(N/N=C/C(Br)=C/c1ccccc1)c1ccccc1F	49.9%
O=C(c1cc(S(=O)(=O)N2CCC3(CC2)OCCO3)ccc1F)N1CCC2(CC1)OCCO2	-5.64%
CCOCC(=O)OCC(=O)NC12CC3CC(CC(C3)C1)C2	-7.93%
CCOC(=O)N1CCN(C(=O)NC23CC4CC(CC(C4)C2)C3)CC1	-9.51%
CCCN1CCN(S(=O)(=O)c2ccc(-n3cnnn3)cc2)CC1	0.97%
COc1ccc(CCNC(=O)C2CCCN(S(=O)(=O)N3CCCCCC3)C2)cc1OC (stereo not drawn)	14.5%
CCOc1ccc(/C=C/C(=O)N(CC)CC(=O)Nc2ccc3c(c2)OCCO3)cc1OC	13.6%
COc1ccc(N2CCN(Cc3nc4cc(Cl)ccc4c(=O)[nH]3)CC2)cc1	0.72%
CCCn1nnnc1NCc1ccc(OC)cc1	37%
CCCn1nnnc1NCc1ccc(N(C)C)cc1	2.84%
CC(C)c1ccc(CNc2nnnn2C)cc1	44.6%
CCCn1nnnc1NCc1ccc(F)cc1	24.5%
